{
  "source": "PubChem BioAssay AID651602",
  "about": "(The Scripps Research Institute Molecular Screening Center, 2012)",
  "note": "The whole screen tested about 360,000 compounds, of which about 950 (0.26%) were called active. Cut-off read from the data, not from the text of the source: active = inhibition above about 11%; inactive = the rest. The entries come from a sample that favours actives as a whole.",
  "data": [
    {"assay": "reduced absorbance of E. coli cultures with phage – HTS, RecBCD inhibitor project, primary screen (AID 651602)", "settings": "growth absorbance, at 11.9 µM, active compounds read high", "values": [
      {"smiles": "CCc1nnc(NS(=O)(=O)c2ccc(N=Cc3c(O)n(-c4ccccc4)c(=O)[nH]c3=O)cc2)s1", "inhibition": "11.9% (active)"},
      {"smiles": "CCC1(C)CC(CCNCc2ccc(N(C)C)cc2)(c2ccc(F)cc2)CCO1", "note": "(stereo not given)", "inhibition": "4.38% (inactive)"},
      {"smiles": "Cc1ccc(-n2c(-c3ccc([N+](=O)[O-])cc3)nc3ccccc3c2=O)cc1", "inhibition": "0.89% (inactive)"},
      {"smiles": "Cc1cccc(-n2c(C)nc3cc(C(=O)N4CCC5(CC4)OCCO5)ccc32)c1", "inhibition": "4.97% (inactive)"},
      {"smiles": "C/C(=N/O)c1ccc2ccc3ccccc3c2c1", "inhibition": "1.01% (inactive)"},
      {"smiles": "O=[N+]([O-])c1cnc2ccc3ccccc3c2c1", "inhibition": "18.9% (active)"},
      {"smiles": "COC(=O)C1=C(c2ccc(OCc3ccccc3)cc2)C[C@@H]2CC[C@H]1N2C(=O)NCc1cccc(F)c1", "inhibition": "4.61% (inactive)"},
      {"smiles": "COc1ccc(N=Cc2c(O)n(C)c(=O)[nH]c2=O)cc1", "inhibition": "0.79% (inactive)"},
      {"smiles": "N#CC1=C(N)Oc2c(c(=O)oc3ccccc23)C1c1ccccc1OC(=O)c1cccs1", "note": "(stereo not given)", "inhibition": "5.44% (inactive)"},
      {"smiles": "O=c1[nH]c(=O)n(-c2ccccc2)c(O)c1C=NC12CN3CN(CN(C3)C1)C2", "inhibition": "1.36% (inactive)"}
    ]}
  ]
}
